Screening results as filed in PubChem BioAssay.
hNpr1 antagonist: human Npr1 receptor antagonism; 1.6% of 76,000 active; AID 1347048; Potency, µM (titrated, usually from 46.3 µM), most hits filed as inhibitors; HEK293 hNpr1 GloSensor cGMP, ANP-stimulated luminescence; P16066; calls by dose curve; further: nearly all actives have a fitted effect of over 60% in size
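HEK293 cells stably expressing human Npr1 and cGMP GloSensor pGS-40F, loaded 2 h with 2% GloSensor reagent, given compound 30 min at room temperature. Luminescence read before and 20 min after 0.1 nM hNppA.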
Luciferase inh: Photinus pyralis luciferase inhibition; 2.5% of 76,000 active; purified P. pyralis luciferase, luminescence, biochemical; Potency, µM (titrated, usually from 115 µM), hits mostly inhibitors; further: nearly all actives have a fitted effect of over 65% in size
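FLuc 10nM, D-luciferin 10uM, ATP 10uM, Mg acetate 10mM, Tris acetate pH 7.5, Tween/BSA; cpd qHTS; enzyme added last; CCD luminescence.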
3T3 cytotox: cytotoxic compounds in NIH 3T3 cells | NIH 3T3 viability, CellTiter-Glo ATP luminescence, 48-72 h | Potency, µM (highest dose often 96.7 µM), usual class: inhibitors | 4.3% of 94,000 active; further: nearly all actives have a fitted effect of over 55% in size
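Luminescent ATP readout (CellTiter-Glo, 10 min RT) after 48 or 72 hr compound exposure of NIH 3T3 cells seeded at 400 cells/well in 1536-well format; quantitative HTS.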
HEK293 tox: kills HEK 293 cells; AID 1345083; Potency, µM (top dose mostly 115 µM), actives largely listed as inhibitors; HEK 293 viability, ATP luminescence (CellTiter-Glo), 48-72 h; 6.6% of 94,000 active; further: nearly all actives have a fitted effect of over 60% in size
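HEK 293 cells seeded at 250 cells/well were exposed to compound for 48 or 72 hr at 37 degree Celsius. Viability taken as ATP content by CellTiter-Glo luminescence.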
GPT2 inh: blocks human glutamate pyruvate transaminase 2; Q8TD30; Recombinant GPT2, coupled pyruvate oxidase/HRP Amplex Red fluorescence; Potency, µM (series often up to 57.7 µM), actives largely listed as inhibitors; 0.25% of 100,000 active; AID 1671188; further: nearly all actives have a fitted effect of over 60% in size
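Fluorescence read-out: pyruvate from GPT2 turnover coupled to pyruvate oxidase, HRP and Amplex Red (0.2mM ThPP, 0.2U/mL PO and HRP, 50uM Amplex final). Substrates 250uM a-KG, 2mM L-alanine; enzyme 10ng/uL; 30 min RT.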
Npr1 antag conf: hNpr1 antagonism, confirmation assay | AID 1347044 | shares compounds with hNpr1 antagonist | HEK293 hNpr1 cGMP GloSensor luminescence, ANP-stimulated | 76% of 1,400 active | Potency, µM (top dose mostly 57.6 µM), actives largely listed as inhibitors; calls by dose curve; further: nearly all actives have a fitted effect of over 70% in size
Npr2 selectivity: selectivity test of Npr1 antagonists against human Npr2. Potency, µM (top dose mostly 57.6 µM), most hits filed as inhibitors. 67% of 1,400 active. AID 1347046. shares compounds with hNpr1 antagonist. HEK293 hNpr2 GloSensor cGMP luminescence, CNP-stimulated; calls by dose curve; further: nearly all actives have a fitted effect of over 70% in size
FLuc inh counter: inhibits firefly luciferase, false Npr1 antagonist flag; shares compounds with hNpr1 antagonist; purified FLuc enzyme, luminescence, Km substrate; Potency, µM (titrated, usually from 57.6 µM), most hits filed as inhibitors; 0.7% of 1,400 active; further: series mostly up to about 58 µM
GloSensor ctrl: control cell line activity, Npr1 antagonist counter-screen | shares compounds with hNpr1 antagonist | HEK293 GloSensor cGMP, SNP-stimulated, luminescence | Potency, µM (titrated, usually from 57.6 µM), hits mostly inhibitors | 69% of 1,400 active | AID 1347051; calls by dose curve; further: nearly all actives have a fitted effect of over 70% in size
Hits are given with their value; . = inactive; ? = inconclusive; / = no result shown. An excerpt weighted towards active compounds, which were near 10% of everything screened. Unless noted, the call rests on the fitted dose curve; in most records, active means well fitted curve in the direction sought with a large enough effect; inconclusive means small, poorly fitted or top-dose-only effect, or another doubt; inactive means no such curve, though single readings can be large; an effect the other way counts as inactive or inconclusive.

SMILES | hNpr1 antagonist | Luciferase inh | 3T3 cytotox | HEK293 tox | GPT2 inh | Npr1 antag conf | Npr2 selectivity | FLuc inh counter | GloSensor ctrl
COc1cccc(CN2CCCC(COc3ccccc3C(=O)NC(C)C)C2)n1 (stereo not drawn) | . | . | . | . | . | / | / | / | /
CC1(c2ccccc2)N(Cc2ccc(O)cc2)C(=O)OC12CCN(C(=O)c1ccccc1)CC2 (stereo not drawn) | . | . | ? | ? | . | / | / | / | /
COc1ccc(CN2CCCn3nc(C)c(-c4ccccc4Oc4ccccc4)c32)cc1O | 2.5µM | . | 11µM | 20µM | . | 22µM | 22µM | . | 4.8µM
COc1ccc(-c2c(C(=O)N3CCOCC3)nc3sccn23)cc1 | / | / | . | . | ? | / | / | / | /
CC(=O)N1Cc2ccccc2CC2(CCN(Cc3ccccc3)C2)C1 (stereo not drawn) | / | / | . | . | . | . | . | . | .
O=C(NCCc1ccccc1)C1CCc2nnc(C3CCN([S+](=O)([O-])c4ccccc4Cl)CC3)n21 (stereo not drawn) | / | / | . | . | . | / | / | / | /
CC(=O)NC1(C)CCN(Cc2ccc(Nc3ccccc3)cc2)C1 (stereo not drawn) | . | ? | ? | ? | . | / | / | / | /
CC1=C(C(=O)OC(C)C)C(c2ccc(C)cc2C)N2C(CC(=O)N3CCCC3)=CSC2=N1 (stereo not drawn) | ? | . | ? | ? | . | ? | ? | . | ?
Cc1noc(C)c1S(=O)(=O)N1C[C@@H](Oc2ccccc2)C[C@H]1C(=O)N1CCCC1 | . | . | . | . | . | / | / | / | /
COc1cc(NC(=O)Cn2c(N(C)Cc3ccccc3)nc(C)cc2=O)cc(OC)c1 | 7.9µM | . | ? | 16µM | . | 11µM | 12µM | . | 6.9µM
COc1ccc(NC(=O)Cc2c[nH]c3ncc(-c4ccccc4)cc23)cn1 | ? | . | . | ? | . | ? | ? | . | .
CC(C)N1C(=O)C(CC(=O)NCCCN2CCc3ccccc3C2)=C2CCCCC21 (stereo not drawn) | . | . | . | . | . | / | / | / | /
O=C(c1cc(F)ccc1F)N1CCC2(CC1)N=C(c1ccc(Cl)cc1)NO2 | 16µM | . | ? | ? | . | 24µM | 22µM | . | 24µM
OC1CC(c2cc(N3CCN(c4nsc5ccccc45)CC3)ncn2)C1 (stereo not drawn) | 1.6µM | . | 18µM | 11µM | . | 2.7µM | 3.1µM | . | 2.4µM
CCN1C(=O)Cc2ccccc2C1C(=O)NCc1ccccc1Br (stereo not drawn) | . | . | . | . | ? | . | ? | . | .
COc1cccc(N2CC(C(=O)N3CCC(C(=O)NCc4cccc(F)c4)C3)NC2=O)c1 (stereo not drawn) | . | . | . | . | . | / | / | / | /
CC(C)c1nc2c(c(-c3ccc(O)cc3)n1)CCN(Cc1ccc(OC(F)(F)F)cc1)CC2 | . | . | ? | ? | . | / | / | / | /
C[C@@]12CO[C@@H](CNC(=O)C3CCCC3)O[C@@H]1CC[C@]1(C)[C@@H]2CC[C@@H](O)[C@H]1CC(=O)NCc1ccc(F)cc1 | . | . | ? | ? | . | / | / | / | /
COc1cc(F)cc(-c2cnc3[nH]cc(CC(=O)NCc4cccnc4)c3c2)c1 | 28µM | . | ? | ? | . | 31µM | 31µM | ? | 31µM
COc1ccc(CN2C[C@H]3CN(Cc4ccc5c(c4)OCCO5)CCN3C2=O)cc1 | 10µM | . | ? | ? | . | 14µM | 16µM | . | 14µM
Cc1ccc(CNC(=O)N2CCC(c3noc(-c4ccccc4)n3)C2)cc1 (stereo not drawn) | 18µM | . | ? | 40µM | . | ? | 24µM | . | 24µM
O=C1N(C2CCN(Cc3ccc(C(F)(F)F)cc3)CC2)Cc2cccn21 | / | / | . | ? | . | 15µM | 17µM | . | 12µM
